An excerpt weighted towards active compounds, which were near 3.5% of everything screened.
HSP90 refold inh: HSP90 inhibitors, primary screen, cell lysate, luminescence; inhibition, % at 5.6 µM; Heat shock protein HSP 90 (rabbit reticulocyte lysate; luciferase refolding); 290,000 tested, 0.91% active; Rabbit reticulocyte lysate, luciferase refolding luminescence, 3 h; AID 1789, 2009;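 active = inhibition above the screen-wide mean plus 3 SD, computed separately per campaign, cut at about 16% in these data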;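 note: inhibitors lower the luminescence because luciferase stays unfolded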
PPC-1+TRAIL kill: compounds killing PPC-1 cancer cells with TRAIL present, primary screen, TRAIL potentiator project, ATPLite luminescence, uHTS. 220,000 tested, 0.41% active. PPC-1 cells + TRAIL, ATPLite viability luminescence. cell killing (% activity), % at 4 µM or 5 µM;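 active = cell killing above 50% in the first pass at 4 µM, then a duplicate retest at 5 µM averaging 50% or more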
C8 TRAIL sens: viability loss with TRAIL in NB7+C8 cells, primary screen, TRAIL sensitizer project, cell-based, ATPlite luminescence; inhibition (viability loss, TRAIL sensitization), % at 10 µM; 360,000 tested, 1% active;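 active = compounds causing at least 50% loss of cell viability in the single-dose screen, relative to plate controls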
TROY NFkB inh: inhibitors of TROY-driven NF-kB signaling, primary screen, Q293 LMP1-TROYcd cells, NF-kB luciferase, uHTS; Q293 LMP1-TROYcd NF-kB luciferase reporter, 4 h; inhibition, % at 10 µM; 360,000 tested, 0.98% active;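 active = compounds whose plate-normalised and pattern-corrected inhibition of the luciferase reporter signal at the single screening dose is 50% or more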
Platelet DG rel: inhibitors of platelet dense granule secretion, primary screen, cell-based, MLPCN, human platelets | human platelet-rich plasma, SFLLRN dense granule ATP release, luminescence | inhibition, %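 (compounds screened at 7.5 µM in platelet-rich plasma)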 | 300,000 tested, 0.22% active | AID 1663, 2009;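 active = mean replicate score, as percent of positive control, at or above 50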
TWEAK-Fn14 inh: inhibitors of TWEAK-Fn14 signaling, primary screen, luciferase reporter cells, uHTS. AID 1159606, 2016. inhibition, % at 10 µM. 360,000 tested, 2% active. TWEAK-stimulated Fn14 reporter cells, luciferase luminescence, 8 h; in the data active = inhibition above about 50%
Each line names hits and unclear results; the compound was inactive in the other large screens.

Cc1ccc(S(=O)(=O)N2C[C@@H]3CCCC[C@@H]3[C@@H](C)[C@H]2c2cn(Cc3ccccc3)c3ncccc23)cc1	none (no result: HSP90 refold inh, PPC-1+TRAIL kill, Platelet DG rel)
Oc1[nH]c2ccc(Br)cc2c1N=NC(=S)N1CCOCC1	TWEAK-Fn14 inh 105
O=C(OCn1ncc(Cl)c(Cl)c1=O)c1cccc(C(F)(F)F)c1	C8 TRAIL sens 93.9, TWEAK-Fn14 inh 97.8
COC(=O)c1ccc(CNC(=O)/C=C/[C@H]2O[C@@H](n3cc(C)c(=O)[nH]c3=O)C[C@@H]2O)cc1	none (no result: HSP90 refold inh, PPC-1+TRAIL kill, Platelet DG rel)
O=C(CNc1ccc2ccccc2c1)N/N=C/c1ccc(C(=O)O)cc1	TWEAK-Fn14 inh 53
COc1cccc(-c2cc3nc(-c4ccccc4)cc(=O)n3[nH]2)c1	C8 TRAIL sens 41 (no result: PPC-1+TRAIL kill)
CC1CCCCN1CCNC(=O)c1ccc2c(=O)n(Cc3ccc(Cl)cc3)c(=S)[nH]c2c1 (stereo not given)	none (no result: PPC-1+TRAIL kill)
Cc1nc([N+](=O)[O-])c(Sc2nc3ccc([N+](=O)[O-])cc3[nH]2)n1Cc1ccccc1	TWEAK-Fn14 inh 80
COc1cccc2sc3ccc(C#CC4(O)CCCCC4)cc3c(=O)c12	C8 TRAIL sens 54.4, TROY NFkB inh 77.2 (no result: PPC-1+TRAIL kill)
NC(=O)c1ccc(-n2nnnc2SCC(=O)Nc2ccc(F)cc2)cc1	none (no result: PPC-1+TRAIL kill)
O=C(Nc1ccc2c(c1)S(=O)(=O)N=C1CCCCCN12)c1ccccc1Cl	none
O=C(NCc1ccco1)C1(c2ccccc2)CCCC1	none
CN1/C(=C\C(=S)NC(=O)c2cccc(Br)c2)C(C)(C)c2ccccc21	TWEAK-Fn14 inh 72
COc1ccc2c(c1)c([C@@H]1[C@H](C)[C@H]3CCCC[C@H]3CN1S(=O)(=O)c1ccc(C)cc1)cn2C	TWEAK-Fn14 inh 84 (no result: HSP90 refold inh, PPC-1+TRAIL kill, Platelet DG rel)
C=CCSc1nnc(NC(=O)c2cn(CC)c3nc(C)ccc3c2=O)s1	TWEAK-Fn14 inh 90
O=C1C(Cl)=C(NCCCN2CCOCC2)C(=O)c2ccccc21	C8 TRAIL sens 83.4 (no result: HSP90 refold inh, PPC-1+TRAIL kill, Platelet DG rel)
O=C(Nc1ccc(N2CCN(C(=O)c3ccccc3)CC2)c(Cl)c1)c1ccco1	none
COc1ccc(CCNc2nc(C)nc3c2oc2ccccc23)cc1OC	TROY NFkB inh 53.3
Cc1ccc(N2CC(C(=O)Nc3ccc4c(c3)OCCO4)CC2=O)cc1 (stereo not given)	TWEAK-Fn14 inh 59.4
CCCCn1nnnc1C1(C)CCC(=O)N1CCc1ccc(OC)c(OC)c1 (stereo not given)	none (no result: HSP90 refold inh, PPC-1+TRAIL kill, Platelet DG rel)
Nc1ccc2oc(-c3cccs3)nc2c1	none
COc1ccc(C(C)=O)cc1Cn1c(C)c(C(=O)NCc2ccc3c(c2)OCO3)sc1=O	none (no result: HSP90 refold inh, PPC-1+TRAIL kill, Platelet DG rel)
Cc1ccc(S(=O)(=O)N2CCCC2C(=O)O)cc1 (stereo not given)	Platelet DG rel 83
O=C(/C=C/Nc1ccc(F)c(F)c1)c1cccs1	none
COc1ccc(CCNC(=O)C(NS(=O)(=O)c2ccc3c(c2)CCN3C(C)=O)C(C)C)cc1OC (stereo not given)	none (no result: C8 TRAIL sens, TROY NFkB inh, TWEAK-Fn14 inh)
CS(=O)(=O)N(CCc1ccccc1)CC(=O)N1CCN(c2ccccc2)CC1	none
Cc1ccc(C)c(C(=O)CSc2nnnn2C(C)C)c1	none
Cn1ccc2c(-c3ccc(F)cc3F)cc3c(c21)C1CCC3C1 (stereo not given)	none (no result: HSP90 refold inh, PPC-1+TRAIL kill, Platelet DG rel)
COc1ccc(NC(=O)Nc2ccc(Cc3ccncc3)cc2)cc1OC	none
O=C(CSc1nnc2c3ccccc3c3ccccc3c2n1)Nc1ccccc1	none (no result: C8 TRAIL sens, TROY NFkB inh, TWEAK-Fn14 inh)
COc1ccc(S(=O)(=O)N(Cc2ccccc2)c2ccccc2C(=O)O)cc1	none (no result: PPC-1+TRAIL kill)
O=C(CSCC(=O)N1CCN(c2ccccc2)CC1)Nc1nc(-c2ccc(Cl)s2)cs1	TWEAK-Fn14 inh 72
CC(C)CCCCCCCCCCCCC(=O)NCC(=O)NC1C(C)OC(Nc2ncnc3nc[nH]c23)C(O)C1O (stereo not given)	TROY NFkB inh 77, TWEAK-Fn14 inh 97 (no result: HSP90 refold inh, PPC-1+TRAIL kill, Platelet DG rel)
O=c1c2ccccc2oc2cc(OCc3ccc(F)cc3)cc(O)c12	none (no result: PPC-1+TRAIL kill)
COc1ccc(Nc2nc(NCc3cccs3)nc3ccsc23)cc1OC	TWEAK-Fn14 inh 54 (no result: HSP90 refold inh, PPC-1+TRAIL kill, Platelet DG rel)
CC(=O)Nc1cc(-c2ccc(CO)cc2)cn2c(-c3cccc(C(F)(F)F)c3)cnc12	none (no result: HSP90 refold inh, PPC-1+TRAIL kill, Platelet DG rel)
CN(C)/C(=N\S(=O)(=O)c1ccc(Cl)cc1)c1ccc(F)cc1	none (no result: PPC-1+TRAIL kill)
Cn1c(=O)c2ncn(C)c2n(C)c1=O	none (no result: HSP90 refold inh, PPC-1+TRAIL kill, Platelet DG rel)
CC(C)CC(=O)Nc1ccc2nn(-c3ccccc3)nc2c1	none
